Experimental data published in PubChem BioAssay (NCATS).
Values without a mark were called inactive. Activity calls are given as the source filed them. The call rests on the fitted dose curve; in most records, active means well fitted curve in the direction sought with a large enough effect; inconclusive means small, poorly fitted or top-dose-only effect, or another doubt; inactive means no such curve, though single readings can be large or run the other way.

These compounds were tested against Alpha-galactosidase (Coffea arabica) (UniProt Q42656) (assay: Counterscreen for Glucocerebrosidase Inhibitors: qHTS Assay for Coffee Bean alpha-Galactosidase at pH 4.5 (AID 957;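 further: plate controls were enzyme alone for no effect and no enzyme for full effect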)). Settings: purified coffee bean alpha-galactosidase, fluorogenic substrate; series mostly up to 76.9 µM; activity change, negative = inhibition: at the top concentration.
Sequence of Alpha-galactosidase (Coffea arabica) (Q42656 whole entry, looked up): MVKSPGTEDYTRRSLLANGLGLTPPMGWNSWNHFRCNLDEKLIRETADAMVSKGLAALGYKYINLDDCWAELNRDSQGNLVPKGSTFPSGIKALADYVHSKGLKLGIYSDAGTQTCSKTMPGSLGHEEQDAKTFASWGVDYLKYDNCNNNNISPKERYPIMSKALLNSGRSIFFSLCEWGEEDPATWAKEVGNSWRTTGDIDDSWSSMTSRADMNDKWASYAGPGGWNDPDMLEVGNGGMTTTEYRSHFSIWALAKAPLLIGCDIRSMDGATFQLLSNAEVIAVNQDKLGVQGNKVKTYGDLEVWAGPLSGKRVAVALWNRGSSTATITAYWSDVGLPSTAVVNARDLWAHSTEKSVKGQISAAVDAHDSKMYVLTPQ
Source text: NIH Chemical Genomics Center [NCGC]
NIH Molecular Libraries Screening Centers Network [MLSCN]
PI Name: Zheng, Wei [NIH]
Alpha-galactosidase is a homodimeric glycoprotein that hydrolyzes the terminal alpha-galactosyl moieties from glycolipids and glycoproteins. Deficiency of this enzyme results in Fabry Disease with progressive accumulation of globotriaosylceramide and other glycosphingolipids in vascular endothelial cells that causes renal failure, myocardial infarction and stroke, and premature death in patients. It has reported that the improper folding and trafficking of alpha-galactosidase resulted from the genetic mutations may account for a significant numbers of Fabry patients. […] We optimized this coffee bean alpha-galactosidase assay in 1536-well plate format as a counter-screen assay for identifying the selective small molecule inhibitors of other lysosomal enzymes.
NCGC Assay Protocol Summary:
This is a fluorogenic enzyme assay with 4-Methylumbelliferyl alpha-D-galactopyranoside as the substrate and green coffee bean […] (from Sigma-Aldrich) as the enzyme preparation. Upon the hydrolysis of this fluorogenic substrate, the resulting product, […]. 4-Methyllumbelliferone, can be excited at 365 nm and emits at 440 nm which can be detected by a standard fluorescence plate reader. Data were normalized to the controls for basal activity (without enzyme) and 100% activity (with enzyme). In the AC50 values were determined from concentration-response data modeled with the standard Hill equation.
Assay buffer: 50 mM citric acid, 0.005% Tween-20, pH 4.5. (pH 5.9 is an optimal condition for this enzyme assay. This assay in pH 4.5 is used for comparison the inhibitor activities with the human alpha-galactosidase assay)
1536-well assay protocol for the coffee bean alpha-galactosidase:
(1) Add 2 ul/well of enzyme (2 nM final)
(2) Add 23 nL compounds in DMSO solution. The final titration was 0.7 nM to 77 uM.
(3) Add 1 ul of substrate (80 uM final)
(4) Incubate at room temperature for 20 min.
(5) Add 2 ul stop solution (1M NaOH and 1M Glycine mixture, pH 10)
(6) Detect the assay plate in a ViewLux plate reader (PerkinElmer) with Ex=365 nm and Em=440nm.
Keywords: Alpha-galactosidase, Fabry Disease, pharmacological chaperone, chaperone therapy, high throughput screening, alpha-galactosidase inhibitor, MLSMR, MLSCN, NIH Roadmap, qHTS and NCGC
In the case of `COc1cccc(-c2cc(=O)c3ccccc3o2)c1N`, the “activity change, negative = inhibition” value is reported as 1.65%.
With `c1ccc2c(c1)OC[C@@H](C1=NCCN1)O2` the “activity change, negative = inhibition” value was -4.69%.
In the case of `Cn1cnc2c(NCc3ccccc3)nc(NCCO)nc21`, the “activity change, negative = inhibition” value is reported as -2.79%.
In the case of `Nc1ccc(-c2ccc3ccccc3n2)cc1`, the “activity change, negative = inhibition” value is reported as -3.71%.
With `N[C@H](CCP(=O)(O)O)C(=O)O` the “activity change, negative = inhibition” value was -0.338%.
With `O=c1c(O)c(-c2ccc(O)cc2O)oc2cc(O)cc(O)c12` the “activity change, negative = inhibition” value was -1.13%.
`CCN(CC)CCOC(=O)c1cc(Cl)c(N)cc1OC` was tested, and the “activity change, negative = inhibition” value was 6.27%.
`C[C@]12CC[C@@H]3c4ccc(O)cc4CC[C@H]3[C@@H]1CC[C@@H]2O` was tested, and the “activity change, negative = inhibition” value was 2.92%.
In the case of `CC(=O)[C@H]1CC[C@H]2[C@@H]3CCC4=CC(=O)CC[C@]4(C)[C@H]3CC[C@]12C`, the “activity change, negative = inhibition” value is reported as -0.358%.
With `C[C@H](NC(=O)/C(C#N)=C/c1ccc(O)c(O)c1)c1ccccc1` the “activity change, negative = inhibition” value was -4.52%.
`CCCc1c(OCCCOc2ccc(OCC(=O)O)cc2)ccc(C(C)=O)c1O` was tested, and the “activity change, negative = inhibition” value was -0.0507%.
In the case of `CCn1c(=O)[nH]c2cc(Cl)c(Cl)cc21`, the “activity change, negative = inhibition” value is reported as -2.38%.
For `NC(=NCc1ccccc1)NC(=O)c1nc(Cl)c(N)nc1N`, the “activity change, negative = inhibition” value was -3.49%.
`O=c1cc(-c2ccc(O)cc2)oc2cc(O)cc(O)c12` was tested, and the “activity change, negative = inhibition” value was -8.38%.
In the case of `c1ccc(-c2ccccn2)nc1`, the “activity change, negative = inhibition” value is reported as -3.01%.
For `N#C/C(=C\c1ccc(O)c(O)c1)C(=O)c1ccc(O)c(O)c1`, the “activity change, negative = inhibition” value was -3.61%.
`CC[C@H](NC(=O)c1c(C)c(-c2ccccc2)nc2ccccc12)c1ccccc1` was tested, and the “activity change, negative = inhibition” value was -5.06%.
`NC(N)=NCc1cccc(I)c1` was tested, and the “activity change, negative = inhibition” value was -0.217%.
`Brc1ccc([C@H]2CN3CCSC3=N2)cc1` was tested, and the “activity change, negative = inhibition” value was -8.35%.
`O=C(O)c1cc([N+](=O)[O-])ccc1NCCCc1ccccc1` was tested, and the “activity change, negative = inhibition” value was 0.653%.
With `CSC(=N)N` the “activity change, negative = inhibition” value was 1.8%.
In the case of `CNc1cc(NS(=O)(=O)c2ccc(N)cc2)nc(NC)n1`, the “activity change, negative = inhibition” value is reported as -0.902%.
With `O=c1c(O)c(-c2cc(O)c(O)c(O)c2)oc2cc(O)cc(O)c12` the “activity change, negative = inhibition” value was -5.4%.
In the case of `Nc1ccc(-c2nc3ccc(-c4nc5ccc(N)cc5[nH]4)cc3[nH]2)cc1`, the “activity change, negative = inhibition” value is reported as -3.98%.
For `CP(=O)(O)CCCN`, the “activity change, negative = inhibition” value was -3.4%.
`CCCCCCCCCCC/C=C\C(C)(C)/C=C\CCCC(=O)O` was tested, and the “activity change, negative = inhibition” value was -8.57%.
In the case of `C[C@H](O)C(=O)C1=Nc2c(nc(N)[nH]c2=O)NC1`, the “activity change, negative = inhibition” value is reported as 0.32%.
With `C[N+](C)(CCCCCC[N+](C)(C)CCCN1C(=O)c2cccc3cccc(c23)C1=O)CCCN1C(=O)c2cccc3cccc(c23)C1=O` the “activity change, negative = inhibition” value was -8.07%.
With `O=[N+]([O-])c1cccc2cn[nH]c12` the “activity change, negative = inhibition” value was 2.11%.
In the case of `O=C(O)c1cc(=O)cc(C(=O)O)[nH]1`, the “activity change, negative = inhibition” value is reported as 2.23%.
In the case of `c1ccc2c(c1)CC(N1CCN(c3cccc4c3OCCO4)CC1)C2`, the “activity change, negative = inhibition” value is reported as -4.53%.
With `N=C(N)c1ccc(OCCCCCOc2ccc(C(=N)N)cc2)cc1` (tested in a mixture with another compound) the “activity change, negative = inhibition” value was -2.46%.
For `COc1cc2c(CCNC(C)=O)c[nH]c2cc1O`, the “activity change, negative = inhibition” value was 0.387%.
For `Nc1nc(OCc2ccccc2)c2[nH]cnc2n1`, the “activity change, negative = inhibition” value was -1.47%.
With `O=Nc1ccc2oc(=O)ccc2c1` the “activity change, negative = inhibition” value was -1.67%.
For `C=C[C@H]1CN2CC[C@@H]1C[C@@H]2[C@@H](O)c1ccnc2ccc(OC)cc12`, the outcome was “inactive”.
`CCCCCCCCCCCCCCC[C@H](O)[C@H](N)CO` was tested, and the “activity change, negative = inhibition” value was -0.966%.
With `O=c1onc2n1-c1cc(Br)ccc1OC2` the “activity change, negative = inhibition” value was -0.993%.
In the case of `Nc1c(S(=O)(=O)O)cc(Nc2ccc(Nc3nc(Cl)nc(Nc4ccc(S(=O)(=O)O)cc4)n3)c(S(=O)(=O)O)c2)c2c1C(=O)c1ccccc1C2=O`, the “activity change, negative = inhibition” value is reported as -2.98%.
`Nc1ccc2c3c(cccc13)C(=O)NC2=O` was tested, and the “activity change, negative = inhibition” value was -2.39%.
